Consider 24 sequences from the OligoGym collection.
Note: reference of the scale not given here.

The target of one assay is AGAP3. In words: pooled miR-30 sensor sort-seq; sequence = guide strand. The settings on record: shRNA.
In turn, TACCAGATGAGCAGCTGCGTGA yielded a sensor-assay potency score (higher = more potent) of -0.56.
For TTCATCTCGGATCAGCAGCAGG, the sensor-assay potency score (higher = more potent) is -1.26.
TCTGCTGTCGTCGATAACCCGG had a sensor-assay potency score (higher = more potent) of -1.3.
As for ATTGGGTGCATCGCAGTCGATA, the sensor-assay potency score (higher = more potent) is -1.38.
On the same count and under the same terms, as for TACTTCTTCTTCCACTCCTTGT, the figure is -0.51; as for TCGCAGTCGATACAAAAGCTGT, -1.8; as for TACACAAACATAAATATTCCAA, -0.597.
Same read-out and setting: as for TGGAACTGAGTACCTCAGCTGG, the figure is -1.58.
Same read-out and setting: as for TTAAGCTCCGGTACGGAGCGGC, the figure is -0.14; as for TTCCCTGGCACTTTCACCGTTG, -0.316; as for TTGTACACCGTCTGGAAACTGA, -0.718.
With ATACTTCTTCTTCCACTCCTTG, the sensor-assay potency score (higher = more potent) is -0.733.

Another assay concerns the target AGBL5. The description is as above. To be noted: shRNA.
On to TTTGGAAGCATGTCCATGCAGG, for which the sensor-assay potency score (higher = more potent) was -0.608.
The same measure, in the same setting: as for TTTCAGCACAGTCTGGTCGGGT, the figure is -0.447; as for TTCTTCTCTGAGAAATTGCAGC, -0.823.
AATAGTTCCACAGTGTATCTGG: the sensor-assay potency score (higher = more potent) was determined as 0.759.
Still for that read-out and setting: as for TTGTAGTTGCATTCAAGTGTGT, the figure is 0.25; as for TTGAAGACAAAGCTAGATGGAG, -0.419; as for TTTAGGGACAAAACAAACCTCA, -0.454.
Sequence TTCCGTTTCAGCACAGTCTGGT yielded a sensor-assay potency score (higher = more potent) of 0.615.
Still for that read-out and setting: as for ATCTACACGAAGTCCATCCAGA, the figure is -1.07; as for TTGTAGATTGCAACACGGCCGC, -0.607.
In turn, TTGCATTCAAGTGTGTAGCTGT came in with a sensor-assay potency score (higher = more potent) of 0.765.
Still for that read-out and setting: as for TAGATTAGTAAGGCTGCTGTGC, the figure is -0.537.
